The record followed here is PubChem BioAssay (Tox21).

Assay [1] concerns the target Retinoic acid receptor RXR-alpha (Homo sapiens) (UniProt P19793). Put plainly: qHTS assay to identify small molecule agonists of the RXR signaling pathway (AID 1159527; calls by dose curve; also: nearly all actives have a fitted effect of over 35% in size; also: potency is read from the fitted curve at half-maximal effect). The gist of the method:
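GeneBLAzer RXR-alpha-UAS-bla HEK 293T cells in medium with 2% charcoal-stripped FBS, pre-incubated 5 hr at 37 C, then exposed to compounds 16 hr. Beta-lactamase reporter read by FRET substrate, 2 hr room temperature, 460/530 nm emission.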
On the technique in general: In qHTS, concentration-response curves come from the screen itself.

Assay [2] in a line: qHTS assay to identify small molecule agonists of the RXR signaling pathway - cell viability counter screen (AID 1159529). Also: series mostly up to about 77 µM; nearly all actives have a fitted effect of over 50% in size. Summed up:
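RXR-alpha-UAS-bla HEK 293T cells in medium with 2% charcoal-stripped FBS were preincubated 5 hr, then exposed to compounds for 16 hr at 37 C. Viability was read as CellTiter-Glo luminescence after 30 min at room temperature.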

Assay [3] in a line: qHTS assay to identify small molecule antagonists of the retinoid acid receptor (RAR) signaling pathway - cell viability counter screen (AID 1159551). Also: nearly all actives have a fitted effect of over 35% in size. Summed up: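 Retinol-stimulated (1 uM final) C3RL4 cells, compound 6 h, 37 C; readout CellTiter-Glo luminescence (ATP) after 30 min RT incubation.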
Assay [4] in a line: qHTS assay to identify small molecule antagonists of the estrogen related receptor (ERR) signaling pathway from Tox21 library - cell viability counter screen (AID 1224834). Also: nearly all actives have a fitted effect of over 30% in size. Summed up: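 After 17.5 h of compound exposure at 37 C, ERR cells are incubated with CellTiter-Fluor for 30 min and fluorescence intensity serves as the viability measure.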
The target of assay [5] is Luciferin 4-monooxygenase (Photinus pyralis) (UniProt P08659). Put plainly: qHTS assay to identify small molecule inhibitors of firefly luciferase (AID 1224835). Also: series mostly up to about 120 µM; nearly all actives have a fitted effect of over 25% in size. The gist of the method:
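Quantitative HTS format; KM concentrations of both substrates. Purified P. pyralis FLuc activity quantified from luminescence images.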

A short description of assay [6]: qHTS assay to identify small molecule agonists of the constitutive androstane receptor (CAR) signaling pathway - cell viability counter screen (AID 1224836). Also: series mostly up to about 92 µM; nearly all actives have a fitted effect of over 45% in size. The gist of the method: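 HepG2 cells stably carrying hCAR and a CYP2B6-2.2kb reporter were plated 4 h, then given compounds at 15 concentrations plus PK11195 (final 0.75 uM). After 23 h at 37 C, viability was read by CellTiter-Fluor fluorescence.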

Assay [7] can be described thus: qHTS assay to identify small molecule antagonists of the constitutive androstane receptor (CAR) signaling pathway - cell viability counter screen (AID 1224837). Also: series mostly up to about 92 µM; nearly all actives have a fitted effect of over 45% in size. Summed up: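 Counter screen run in HepG2-CYP2B6-hCAR cells: 4 hr settle, compound titration (15 concentrations) with 50 nM CITCO, 23 hr at 37 C/5% CO2, CellTiter-Fluor fluorescence.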
A short description of assay [8]: qHTS assay to identify small molecule antagonists of the estrogen related receptor signaling pathway with the pleiotropic PPARgamma coactivator (PGC) from Tox21 10K library - cell viability counter screen (AID 1224840; active = well fitted cell-killing curve with a large enough effect in the repeat runs, not every such curve was filed as active; also: nearly all actives have a fitted effect of over 40% in size). The gist of the method:
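Following seeding of 2,000 PGC/ERR cells/well and 6 hours' incubation, test compounds were delivered in DMSO. The plates then sat 17.5 hours at 37 C before a fluorogenic live-cell protease reagent (CellTiter-Fluor) was read after 30 min.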

The nature of assay [9]: qHTS assay to identify small molecule antagonists of the estrogen related receptor signaling pathway with the pleiotropic PPARgamma coactivator (PGC) from Tox21 10K library (AID 1224841; call rule not given here; also: series mostly up to about 92 µM; actives are mostly falling curves and most rising ones were filed inactive; nearly all actives have a fitted effect of over 50% in size). The gist of the method: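 qHTS antagonist format: PGC/ERR cells, 2k/well, compound in DMSO by pin transfer after 6 h attachment, 18 h treatment at 37 C, One-Glo luminescence read at 30 min.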

The target of assay [10] is Nuclear receptor subfamily 1 group I member 3 (Homo sapiens) (UniProt Q14994). Put plainly: qHTS assay to identify small molecule antagonists of the constitutive androstane receptor (CAR) signaling pathway (AID 1224838). Also: nearly all actives have a fitted effect of over 40% in size. Also: potency is read from the fitted curve at half-maximal effect. The gist of the method: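 Cell line: HepG2 double-stable for hCAR and CYP2B6-2.2kb reporter. Agonist: CITCO, 50 nM final. Compounds: 15 concentrations, 24 h, 37 C. Detection: ONE-Glo luminescence.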
Chain of Nuclear receptor subfamily 1 group I member 3 (Homo sapiens) (Q14994 whole entry, looked up): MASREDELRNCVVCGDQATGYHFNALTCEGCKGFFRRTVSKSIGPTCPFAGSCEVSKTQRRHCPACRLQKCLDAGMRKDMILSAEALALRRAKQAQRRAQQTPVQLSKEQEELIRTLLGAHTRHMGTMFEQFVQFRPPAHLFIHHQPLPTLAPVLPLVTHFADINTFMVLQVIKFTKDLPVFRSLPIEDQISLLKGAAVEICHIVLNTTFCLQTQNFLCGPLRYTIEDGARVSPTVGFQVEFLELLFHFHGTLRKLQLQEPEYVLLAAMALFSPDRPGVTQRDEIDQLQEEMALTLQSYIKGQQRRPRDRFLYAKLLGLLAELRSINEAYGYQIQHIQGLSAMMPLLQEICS

For assay [11] the target is unchanged. Put plainly: qHTS assay to identify small molecule agonists of the constitutive androstane receptor (CAR) signaling pathway (AID 1224839). Also: series mostly up to about 92 µM; nearly all actives have a fitted effect of over 15% in size. Summed up:
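HepG2 cells stably expressing hCAR and a CYP2B6-2.2kb luciferase reporter were treated with compounds at 15 concentrations plus 0.75 uM PK11195 (final) for 24 h at 37 C; luminescence was read after ONE-Glo addition.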

The nature of assay [12]: qHTS assay to identify small molecule agonists of the estrogen related receptor signaling pathway with the pleiotropic PPARgamma coactivator (PGC) from Tox21 10K library (AID 1224842). Also: nearly all actives have a fitted effect of over 15% in size. The gist of the method: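 PGC/ERR reporter cells (NTP line) were seeded 2,000 per well, rested 6 h at 37 C/5% CO2, then pin-dosed with compounds in DMSO for 18 h at 37 C; luciferase read by One-Glo luminescence after 30 min at room temperature.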

Results filed as inconclusive are left out. A number with no mark means an inactive call. The source made the active and inactive calls. Unless noted, calls follow the shape of the dose curve; as a rule, active = well fitted curve in the direction sought with a large enough effect in the repeat runs; inconclusive = weak or mixed curves; inactive = no such curve, though single readings can be large; an effect the other way counts as inactive or inconclusive.
% is scaled to controls: 0 for no effect and ±100 for the full control effect.

Chain of Retinoic acid receptor RXR-alpha (Homo sapiens) (P19793 whole entry, looked up): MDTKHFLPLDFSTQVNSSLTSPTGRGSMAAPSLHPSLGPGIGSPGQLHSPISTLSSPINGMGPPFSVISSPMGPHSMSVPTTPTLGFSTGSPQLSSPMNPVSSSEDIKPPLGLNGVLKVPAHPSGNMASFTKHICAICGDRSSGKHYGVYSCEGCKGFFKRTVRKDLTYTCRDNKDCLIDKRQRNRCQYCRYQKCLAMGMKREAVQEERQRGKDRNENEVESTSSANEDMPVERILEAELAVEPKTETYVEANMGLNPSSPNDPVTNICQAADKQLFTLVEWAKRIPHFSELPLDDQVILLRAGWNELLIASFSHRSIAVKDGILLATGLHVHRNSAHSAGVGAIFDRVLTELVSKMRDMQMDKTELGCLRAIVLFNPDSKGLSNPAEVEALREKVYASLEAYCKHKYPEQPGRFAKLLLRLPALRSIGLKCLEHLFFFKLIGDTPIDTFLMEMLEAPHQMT
Chain of Luciferin 4-monooxygenase (Photinus pyralis) (P08659 whole entry, looked up): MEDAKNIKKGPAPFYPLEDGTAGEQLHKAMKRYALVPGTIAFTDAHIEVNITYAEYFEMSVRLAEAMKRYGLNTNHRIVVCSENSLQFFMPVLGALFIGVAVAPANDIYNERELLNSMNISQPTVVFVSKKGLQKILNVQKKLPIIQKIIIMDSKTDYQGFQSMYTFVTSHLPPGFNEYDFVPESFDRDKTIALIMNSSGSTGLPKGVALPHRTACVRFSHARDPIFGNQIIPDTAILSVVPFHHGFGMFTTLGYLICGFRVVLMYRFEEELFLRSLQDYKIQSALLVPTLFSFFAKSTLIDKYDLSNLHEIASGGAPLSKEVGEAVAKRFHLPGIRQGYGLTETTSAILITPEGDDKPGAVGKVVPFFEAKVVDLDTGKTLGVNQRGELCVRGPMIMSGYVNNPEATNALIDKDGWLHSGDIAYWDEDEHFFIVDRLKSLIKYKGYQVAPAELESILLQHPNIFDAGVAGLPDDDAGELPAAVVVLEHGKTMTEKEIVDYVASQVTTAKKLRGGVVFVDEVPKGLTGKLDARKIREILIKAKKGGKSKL

For the compound `CCCCC=O`, the Potency in [1] is 17.4 µM (active). The Potency result in assay [2], in assay [4] and in assay [5] was “inactive” in each case. For the same compound, the compound was called inactive in assay [3], in [6], in [7] and in assay [8].

`CN1[C@@H]2CC[C@H]1CC(NC(=O)n1c(=O)[nH]c3ccccc31)C2` (stereo partly specified): the Potency entry in [1], in assay [2], in assay [4], in assay [5] and in assay [9] was “inactive” each time. Besides, the outcome in assay [3], in [6], in [7] and in assay [8] was inactive.

Consider `N[C@@H](CS)C(=O)O`, for which the Potency entry in assay [1], in assay [2], in [4] and in assay [5] was “inactive” throughout. Besides, the result in [3], in assay [6], in assay [7] and in assay [8] was inactive.

On to `C#CC(O)C(CC)CCCC` (stereo unspecified), for which the Potency result in assay [1], in assay [2], in [4], in assay [5], in assay [10] and in [11] was “inactive” in each case. For the same compound, the result in assay [3], in assay [6], in assay [7] and in [8] was inactive.

For the compound `C=CCSCC1Nc2cc(Cl)c(S(N)(=O)=O)cc2S(=O)(=O)N1` (stereo unspecified), the Potency result in [1], in assay [2], in [4], in assay [5] and in assay [11] was “inactive” each time. The compound was called inactive in [3], in assay [6], in assay [7] and in [8].

With `CC(C)[C@H](N)C(=O)OCCOCn1cnc2c(=O)[nH]c(N)nc21`, the Potency result in assay [1], in assay [2], in [4] and in assay [5] was “inactive” in each case. Also, the call in assay [3], in assay [6], in assay [7] and in [8] was inactive.

`CC(CCO)CCCC(C)(C)O` (stereo unspecified): the Potency in assay [1] is 3.09 µM (active); in assay [10] it was 27.3 µM (active). The Potency entry in assay [2], in [4], in assay [5] and in [11] was “inactive” throughout. For the same compound, the call in assay [3], in [6], in [7] and in assay [8] was inactive.

For `COc1nc(C)nc(N)n1`, the Potency result in [1], in assay [2], in assay [4] and in assay [5] was “inactive” throughout. Moreover, the compound was classed as inactive in [3], in assay [6], in assay [7] and in assay [8].

In the case of `Nc1cc(N)cc(C(=O)O)c1`, the Potency result in assay [1], in assay [2], in assay [4] and in assay [5] was “inactive” throughout. Further, the compound was called inactive in [3], in assay [6], in [7] and in assay [8].

As for `CC(=O)CCc1ccc(O)cc1`, the Potency result in [1], in assay [2], in [4] and in [5] was “inactive” throughout. The compound was called inactive in assay [3], in [6], in assay [7] and in assay [8].

For `OCCN1C[C@H](O)[C@@H](O)[C@H](O)[C@H]1CO`, the Potency entry in assay [1], in assay [2], in assay [4] and in assay [5] was “inactive” in each case. In addition, the result in assay [3], in [6], in assay [7] and in assay [8] was inactive.

Take `C=C(C)C(=O)NCCC[N+](C)(C)C`: the Potency entry in [1], in assay [2], in assay [4], in [5], in assay [10] and in assay [11] was “inactive” each time. Besides, the call in [3], in assay [6], in assay [7] and in assay [8] was inactive.

Regarding `CC(=O)N[C@@H](CCC(N)=O)C(=O)O`, the Potency entry in assay [1], in [2], in assay [4], in assay [5] and in assay [11] was “inactive” throughout. Moreover, the compound was called inactive in [3], in assay [6], in assay [7] and in [8].

With `COc1cccc(Br)c1`, the Potency entry in assay [1], in assay [2], in assay [4], in assay [5] and in assay [9] was “inactive” each time. Further, the call in [3], in [6], in assay [7] and in assay [8] was inactive.

With `FC(F)(F)C(F)(F)C(F)(F)C(F)(F)C(F)(F)C(F)(F)C(F)(F)C(F)(F)C(F)(F)C(F)(F)F`, the activation in assay [1] was 2.2% [at 6.98 µM]. The values for the activity change, negative = cytotoxicity in assay [2], in assay [3] and in assay [7] were 1.03% [at 6.97 µM], 5.5% [at 8.39 µM] and 0.303% [at 8.39 µM], respectively. Also, the values for the viability change, negative = cytotoxic in assay [4], in assay [6] and in assay [8] were 3.38% [at 8.39 µM], 1.23% [at 8.39 µM] and -2.77% [at 8.39 µM], respectively. Moreover, in assay [5], the activity change, negative = inhibition is -2.43% [at 10.5 µM]. For the same compound, the activity, negative = inhibition in assay [10] was 41.9% [at 8.39 µM].

Turning to `NC(=O)c1c(Cl)cccc1Cl`, the Potency result in assay [1], in assay [2], in assay [4], in assay [5], in [11] and in assay [9] was “inactive” throughout. For the same compound, the result in [3], in [6], in [7] and in assay [8] was inactive.

Turning to `Cc1cc(C)cc(OCC2CNC(=O)O2)c1` (stereo unspecified), the Potency entry in [1], in [2], in assay [4] and in assay [5] was “inactive” in each case. The compound was called inactive in [3], in [6], in assay [7] and in assay [8].

For `Nc1nc(F)nc2c1ncn2[C@@H]1O[C@H](CO)[C@@H](O)[C@@H]1O`, the Potency entry in assay [1], in [2], in assay [4], in assay [5] and in [11] was “inactive” throughout. Besides, the outcome in assay [3], in [6], in assay [7] and in assay [8] was inactive.

`C=CC(=O)N1CCOCC1`: the Potency entry in [1], in [2], in assay [4], in [5], in assay [10] and in assay [9] was “inactive” each time. Moreover, the Potency result in [12] was “inactive”. Also, the outcome in assay [3], in assay [6], in [7] and in assay [8] was inactive.

Regarding `O=C(O)c1ccc[n+]([O-])c1`, the Potency result in [1], in assay [2], in assay [4] and in [5] was “inactive” throughout. For the same compound, the call in assay [3], in assay [6], in [7] and in assay [8] was inactive.

`CC/C=C\CCCCO`: the Potency result in [1], in assay [2], in assay [4] and in [5] was “inactive” in each case. Moreover, the compound was called inactive in assay [3], in assay [6], in [7] and in [8].

For the compound `OCC(O)[C@@H](O)[C@H](O)[C@H](O)CO[C@H]1O[C@H](CO)[C@@H](O)[C@H](O)[C@H]1O` (stereo partly specified), the Potency result in assay [1], in assay [2], in assay [4] and in [5] was “inactive” in each case. The compound was called inactive in assay [3], in assay [6], in assay [7] and in [8].

As for `CC1(C)OC(=O)Nc2ccc(Br)cc21`, the Potency result in assay [1], in assay [2], in [4], in assay [5] and in [11] was “inactive” each time. Moreover, the result in [3], in [6], in assay [7] and in assay [8] was inactive.

In the case of `C1CCCCCCCCCCC1`, the activation in [1] was 0.57% [at 15.8 µM]. Moreover, the activity change, negative = cytotoxicity in assay [2] was 1.49% [at 15.8 µM]; in assay [3], -2.08% [at 19 µM]; in assay [7], -6.25% [at 19 µM]. For the same compound, the viability change, negative = cytotoxic in [4] was 0.43% [at 19 µM]; in assay [6], -17.1% [at 19 µM]; in [8], 11% [at 19 µM]. Besides, in assay [5], the activity change, negative = inhibition was -7.22% [at 23.6 µM].

In the case of `Nc1cc(C(Cl)=C(Cl)Cl)c(S(N)(=O)=O)cc1S(N)(=O)=O`, the Potency entry in assay [1], in assay [2], in assay [4] and in assay [5] was “inactive” throughout. Moreover, the compound was classed as inactive in assay [3], in assay [6], in assay [7] and in assay [8].

On to `CC(C)(C)CC(C)(C)N`, for which the Potency in assay [1] is 2.12 µM (active). The Potency result in assay [2], in assay [4] and in [5] was “inactive” each time. For the same compound, the compound was classed as inactive in assay [3], in [6], in assay [7] and in assay [8].
